# Compound activity: PubChem BioAssay, Center for Chemical Genomics, University of Michigan
# HIV TAR-Tat: TAR RNA-Tat peptide displacers, HIV-1, primary screen, biochemical, FRET, FAM/TAMRA-labeled Tat | z-score (test concentration not listed) | HIV-1 TAR RNA, Tat peptide displacement FRET; hits give high values | AID 1259389, 2018 | actives 0.6% (n = 100,000); active = z-score of 3 or more in at least 2 runs
# CDC25B-CDK2 inh: primary biochemical HTRF screen for blockers of M-phase inducer phosphatase 2 binding to CDK2/cyclin A | HTRF CDC25B-CDK2/CyclinA binding, anti-His/anti-Flag; hits give high values | z-score (no concentration beside the values) | actives 0.72% (n = 94,000); in the data active = z-score above about 3.2
# * marks the source's active call; other numbers are inactive results; . = not tested or not shown. The list is not random: actives were taken first. Their share in the collection is about 0.86%.
SMILES,HIV TAR-Tat,CDC25B-CDK2 inh
O=C(Cn1c(=O)c2ccccc2n2nncc12)Nc1ccc2c(c1)OCO2,-0.46,.
O=C(Oc1cc(O)cc2c1C[C@@H](OC(=O)c1cc(O)c(O)c(O)c1)[C@@H](c1cc(O)c(O)c(O)c1)O2)c1cc(O)c(O)c(O)c1,30.9*,.
O=C(Nc1ccccc1Cl)c1nn(-c2ccccc2)ccc1=O,0.35,0.08
COc1ccccc1Oc1cccc(C)c1,.,-0.16
CCN1CCN(c2cc(NC(C)C)c3c4c(onc24)-c2ccccc2C3=O)CC1,5.74*,-1.75
COCCNC(=O)CCc1nc2sc3c(c2c(=O)[nH]1)CCCCC3,0.44,.
Cc1[nH]nc2c1C(c1ccc(OCC(N)=O)cc1)C(C#N)=C(N)O2 (stereo unspecified),0.07,-1.41
CC(=O)Nc1sc2c(c1C#N)CCCC2,0.23,0.23
O=S(=O)(c1ccc(F)cc1)N1CCN(Cc2ccc3c(c2)OCO3)CC1,0.6,15.8*
Cc1sc2c(c1C)CSC(C(=O)NCc1ccco1)=C2,3.56*,.
CCOC(=O)c1[nH]c(C)c(C(=O)NC)c1C,1.36,-0.92
CCOC(=O)Oc1ccc2c(=O)c(Oc3cc(C)cc(C)c3)coc2c1,2.24,-1.56
COc1ccc2nc(C)cc(C(=O)O)c2c1,0.52,0.34
CCOC(=O)CSc1nc2sc3c(c2c(=O)n1CC)CCCC3,.,-5.05
CCOCCOC(=O)C1=C(C)NC2=C(C(=O)CC(C)(C)C2)C1c1cc(Cl)c(O)c(OC)c1 (stereo unspecified),2.68,-0.03
COC(=O)C1=C(N)Oc2ccccc2C1C(C#N)C#N (stereo unspecified),.,18.6*
O=C(Cn1nc2c(cc1=O)CCCC2)Nc1ccc2c(c1)OCO2,6.23*,.
CCSc1ncc2c(=O)n(CC(=O)NC(C)CC)cnc2n1 (stereo unspecified),0.81,.
COc1ccc(-c2cc(=O)c3c(O)cc(O)cc3o2)cc1,1.66,.
CN(C(=O)CSc1nc(-c2ccc3c(c2)OCO3)nc2cc(=O)[nH]n12)c1ccccc1,2.78,.
Fc1ccc(C2Nc3cccc4cccc(c34)N2)cc1,12.7*,-1.29
Cn1c(=O)n(C/C=C/c2ccccc2)c(=O)c2c1nc1n2CCN1c1ccc(F)cc1,11.5*,.
COc1ccc(-c2nc3n(n2)C(c2cccc(OC)c2OC)C2=C(CC(C)(C)CC2=O)N3)cc1 (stereo unspecified),3.38,-0.78
Cn1cccc1Cc1nnc(SCC(=O)NCc2ccc3c(c2)OCO3)n1C,-1.31,0.04
Fc1ccc(-c2cn3ccccc3n2)cc1,1.19,1.23
SMILES,HIV TAR-Tat,CDC25B-CDK2 inh
N#CC1=C2SCN(C3CCCCC3)CN2C(=O)CC1c1ccccc1Cl (stereo unspecified),0.56,2.11
Cc1ccc(-c2nnc3sc(/C=C/c4ccco4)nn23)cc1,19.7*,14.3*
O=c1[nH]c(SCc2ccccc2F)nc2c1CCC2,0.61,-1.69
COc1cccc(C2CC(=O)N3CN(C4CCCC4)CSC3=C2C#N)c1 (stereo unspecified),1.98,5.72*
Cc1occc1-c1nnc2sc(/C=C/c3ccccc3Cl)nn12,7.7*,1.22
Oc1cccc(-c2nc(-c3cccs3)c(-c3cccs3)[nH]2)c1,-3.22,18.7*
O=c1[nH]c(SCc2c(F)cccc2Cl)nc2c1CCC2,8.61*,-1.86
COc1cc(C2Nc3cccc4cccc(c34)N2)cc(OC)c1OC,.,-1.38
Cc1ccc(C(C)C)c(OCC(O)CN2CCCCC2)c1 (stereo unspecified),2.4,-1.22
CCOC(=O)c1nn(-c2ccc(Cl)cc2)c(=O)c2c(N)scc12,-2.95,18.4*
Cc1nn(CC(=O)N2CCCC2)c(C)c1S(=O)(=O)N1CCC(C(=O)N2CCCC2)CC1,1.71,.
O=c1c(O[C@@H]2O[C@H](CO)[C@@H](O)[C@H](O)[C@H]2O)c(-c2ccc(O)c(O)c2)oc2cc(O)cc(O)c12,28.1*,.
CC(C)C(=O)N(c1ccc2oc(=O)sc2c1)S(=O)(=O)c1cccs1,0.34,-2.75
Nc1ccc(-c2nc3ccc(N)cc3[nH]2)cc1,.,-1.53
Cc1ccc(-n2nc3ccc(N)cc3n2)cc1Cl,0.29,-1.53
N#Cc1ccc(-c2ccccn2)[nH]c1=O,.,-0.34
COCCCN1C(=O)C(=O)/C(=C(\O)c2ccc3c(c2)CC(C)O3)C12C(=O)N(C)c1ccccc12 (stereo unspecified),1.42,-0.59
O=C(O)c1cc(-c2ccccc2)nc2ccccc12,4.07,-1.33
N/C(=N\OC(=O)Nc1ccc(Cl)cc1)c1cccc(CS(=O)(=O)c2cccs2)c1,.,-0.64
N#CC1=C2SCN(c3ccccc3F)CN2C(=O)CC1c1ccc(Br)cc1 (stereo unspecified),-0.67,-2.36
Nc1cc2c(=O)c3cc(Cl)cc(Cl)c3[nH]c2c2c1C(=O)c1ccccc1C2=O,.,10.1*
O=C(/C=C/c1cccs1)NC(=S)NCc1ccccc1,.,-2.05
CCOc1ccc(Nc2nc(-c3ccccn3)cs2)cc1,.,18.8*
CN(Cc1ccccc1)c1nnc(NC(=O)Nc2ccc3c(c2)OCCO3)s1,3.63,-0.57
CCOCCCNC(=O)c1ccc2c(=O)[nH]c3c(C(=O)NC4CCCC4)sc(=S)n3c2c1,2.01,.
SMILES,HIV TAR-Tat,CDC25B-CDK2 inh
COc1cc(C)c2c(c1C=O)Oc1c(c(C)c(O)c3c1C(O)OC3=O)OC2=O (stereo unspecified),0.93,.
c1ccc(CN2CCN(c3nc4ccccc4[nH]3)CC2)cc1,0.43,-0.09
O=c1c(O)cccc2c([C@H]3Oc4cc(O)cc(O)c4C[C@H]3O)cc(O)c(O)c12,11.9*,.
CC1CCN(Cc2nnc(-c3ccc4c(c3)OCO4)o2)CC1,0.29,0.33
C/C(CC(C)(C)Nc1ccccc1)=N\O,.,14.1*
CCn1c(SCC(=O)Nc2ccc3c(c2)OCCO3)nc2c(c1=O)SCC2,1.94,0.83
CCc1ccccc1OCCSc1nc(-c2ccco2)nc2cc(=O)[nH]n12,1.6,.
O=C(O)c1ccnc(-c2cc(C(=O)O)ccn2)c1,.,-0.69
CC1=C(c2ccccc2)S(=O)(=O)N=C1Nc1ccccc1Cl,-2.33,-1.98
Cc1cc(C)n2ncc(C(=O)NC3CCCC3)c2n1,0.41,.
O=C(Nc1cccc([N+](=O)[O-])c1)c1ccc2c(c1)C(=O)N(c1cccc3ccccc13)C2=O,.,0.77
N#CC1=C2SCN(c3ccc(Br)cc3)CN2C(=O)CC1c1cccc(F)c1 (stereo unspecified),-2.98,6.61*
OCC1O[C@H](O)C(Cl)C(O)C1O (stereo partly specified),.,-2.64
CCN(CC)c1ccc(NS(=O)(=O)c2cc3[nH]c(=O)c(=O)[nH]c3cc2C)c(C)c1,13.7*,.
CC1CC2C3CCC4=CC(=O)C=CC4(C)[C@@]3(Cl)C(O)CC2(C)C1(O)C(=O)CO (stereo partly specified),0.21,.
COc1ccc(N2CSC3=C(C#N)C(c4cccc(OC)c4)CC(=O)N3C2)cc1 (stereo unspecified),0.29,6.07*
COCCCNC(=O)c1ccc(N2CCSc3ccccc32)s1,0.97,.
